# Assay results published in PubChem BioAssay (NCI).
# About 79,000 compounds went through this panel and 15% of them were active in at least one assay; those are over-represented in the sample as a whole. Unmarked numbers belong to inactive results. The source made the active and inactive calls. Rule as the data show it: active = growth inhibition above about 70%; inactive = the rest.
# How the values were obtained:
# [1] = NCI Yeast Anticancer Drug Screen. Data for the rad50 strain (AID 155);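 also: 0% = growth of vehicle-only cultures of the same strain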; conditions: S. cerevisiae rad50 strain growth inhibition, stronger effect = higher value
# In short: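 Vehicle-treated cultures provide the reference for the growth inhibition reported for compound-exposed, repair-deficient yeast.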
# [2] = NCI Yeast Anticancer Drug Screen. Data for the mec2-1 strain (AID 157); conditions: S. cerevisiae mec2-1 strain, stronger effect = higher value
# In short: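 Growth inhibition is read against vehicle-treated controls after compound exposure of the mec2-1 yeast strain, which is defective in DNA damage repair or cell cycle control.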
# [3] = NCI Yeast Anticancer Drug Screen. Data for the sgs1 mgt1 strain (AID 161);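 also: 0% = growth of cultures given vehicle only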; conditions: S. cerevisiae sgs1 mgt1 strain, stronger effect = higher value
# In short: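 Growth of a repair-deficient yeast mutant was monitored after compound treatment and expressed as inhibition relative to vehicle-treated cultures.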
# [4] = NCI Yeast Anticancer Drug Screen. Data for the cln2 rad14 strain (AID 165);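 also: 0% = growth equal to vehicle treated cultures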; conditions: S. cerevisiae cln2 rad14 strain, stronger effect = higher value
# In short: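 Growth inhibition, relative to vehicle-treated controls, is the read-out. The test organism is a yeast strain with defined genetic alterations, cln2 rad14.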
# [5] = NCI Yeast Anticancer Drug Screen. Data for the bub3 strain (AID 167); conditions: S. cerevisiae bub3 mutant strain, stronger effect = higher value
# In short: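 Mutant yeast screening strain plus compound; vehicle-treated cultures serve as the 0% inhibition reference.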
# [6] = NCI Yeast Anticancer Drug Screen. Data for the mlh1 rad18 strain (AID 175); conditions: S. cerevisiae mlh1 rad18 strain growth inhibition, stronger effect = higher value
# In short: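 Cells of a genetically altered yeast strain, deficient in DNA damage repair, were treated with compound. Their growth was then compared with that of vehicle-treated cultures to give inhibition.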
# [7] = at 5.0 µM (retest, dose inferred, filed as 0.5)
# [8] = at 50.0 µM (retest, dose inferred, filed as 5.0)
Compound,"growth inhibition [1, 7]","growth inhibition [1, 8]",growth inhibition ([1]; at 50.0 µM),"growth inhibition [2, 7]","growth inhibition [2, 8]",growth inhibition ([2]; at 50.0 µM),"growth inhibition [3, 7]","growth inhibition [3, 8]",growth inhibition ([3]; at 50.0 µM),"growth inhibition [4, 7]","growth inhibition [4, 8]",growth inhibition ([4]; at 50.0 µM),"growth inhibition [5, 7]","growth inhibition [5, 8]",growth inhibition ([5]; at 50.0 µM),"growth inhibition [6, 7]","growth inhibition [6, 8]",growth inhibition ([6]; at 50.0 µM)
CNc1ccc(N)cc1,6%,-9%,-15.1%,-2%,-5%,21.6%,-8%,-2%,-3.85%,5%,1%,26.4%,9%,8%,7.1%,0%,-5%,-15.2%
O=C(CBr)c1ccc2cc(Br)c3ccccc3c2c1,55%,94% (active),64%,84% (active),96% (active),44%,98% (active),95% (active),68.5%,16%,92% (active),46.1%,81% (active),94% (active),41.1%,83% (active),95% (active),61%
O=C(Cn1cnc2ccc([N+](=O)[O-])cc21)N1CCN(c2ccccc2)CC1,-2%,-7%,10.3%,4%,8%,19.6%,-25%,2%,12.1%,7%,-5%,-53.6%,10%,7%,-15.4%,-9%,-22%,0.6%
C=C1C(=O)OC2C/C(C)=C/CC/C(C)=C/CCC3(COC(C)=O)OC3CC12 (stereo not given),4%,98% (active),92.7% (active),14%,98% (active),94.2% (active),10%,97% (active),94.2% (active),1%,95% (active),92.5% (active),11%,97% (active),93.2% (active),37%,98% (active),92.8% (active)
O=C(O)C1C(C(=O)O)C23CC2(C(=O)O)C2(C(=O)O)CCC3=C3CCCC312 (stereo not given),3%,100% (active),51.3%,-1%,99% (active),55%,-7%,100% (active),47.8%,-21%,99% (active),19.4%,5%,99% (active),85.3% (active),-3%,100% (active),67.8%
COc1cc(OC)cc(C2OC3=C(Nc4ccc([N+](=O)[O-])cc4N3)C2=O)c1 (stereo not given),2%,60%,86.8% (active),10%,40%,59.8%,30%,50%,81.1% (active),11%,29%,57%,24%,16%,51.2%,-4%,49%,82.4% (active)
OC(CNc1ccnc2cc(Cl)ccc12)CNc1ccnc2cc(Cl)ccc12,-2%,34%,40%,0%,31%,23.1%,0%,46%,15.6%,-4%,46%,-21.2%,-2%,41%,2.8%,2%,60%,85.7% (active)
COc1ccc(/C=c2\sc3nnc(CCC(=O)Nc4cccc(C(F)(F)F)c4)n3c2=O)cc1,-2%,28%,29.9%,0%,43%,53.4%,-2%,51%,44.9%,1%,21%,22.1%,0%,38%,29.6%,-3%,47%,76.8% (active)
O=S(=O)(Nc1ccnn1-c1ccccc1)c1ccc(N=Cc2c3ccccc3nc3cc(Cl)ccc23)cc1,22%,29%,96.8% (active),12%,12%,96.7% (active),10%,7%,96.4% (active),-1%,-1%,68.7%,17%,17%,67.9%,10%,19%,97.5% (active)
O=[N+]([O-])OC1CCCC(O[N+](=O)[O-])c2c1n([O-])c1ccccc1[n+]2=O (stereo not given),53%,91% (active),89.3% (active),40%,86% (active),21.2%,58%,94% (active),82.5% (active),39%,84% (active),47.1%,19%,73% (active),17.5%,53%,94% (active),84% (active)
